Test systems include CDC2L2; CDK2; CDK3; CDK4-cyclinD1; CDK4-cyclinD3; CDK4; CDK5; CDK7.
Holding throughout (settings): concentration: 1 μM,replicates: in singlicate; n = 1
For another assay, the system named is T1, CDC2L5.
T1 construct: gene CDK13

The next assay deals with T2, CDK11.
T2 construct: gene CDK19
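Also: KINOMEscan kinase panel screen.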

For the compound `Cn1ccc2ncnc(Oc3ccc(NC(=O)Nc4cccc(C(F)(F)F)c4)c(F)c3)c21`, the “%Inh” value in the assay with CDC2L2 is reported as 0%; with CDC2L5 it was 33%; in the assay with CDK11, 99.3%; with CDK2, 7%; in the assay with CDK3, 39%; in the assay on CDK4-cyclinD1 it was 16%. For the same compound, the “%Inh” value with CDK4-cyclinD3 came out at 0%; in the assay with CDK4, 0%; in the assay on CDK5 it was 10%; with CDK7, 68%.
As to `Cn1ccc2ncnc(Oc3ccc(NC(=O)Nc4cccc(C(F)(F)F)c4)c(Cl)c3)c21`, the “%Inh” value with CDC2L2 came to 5%; in the assay on CDC2L5, 0%; with CDK11, 99.8%; with CDK2 it was 0%; in the assay with CDK3, 5%; with CDK4-cyclinD1 it was 8%. The “%Inh” value in the assay on CDK4-cyclinD3 was 0%; in the assay with CDK4, 0%; in the assay with CDK5, 0%; in the assay with CDK7, 2%.
On to `CCOC(=O)N1CCC(n2cnc(-c3ccc(F)cc3)c2-c2ccnc(N)n2)CC1` [SB-219952], for which the “%Inh” value stood at 23% with CDC2L2; 30% in the assay with CDC2L5; 29% in the assay on CDK11; 0% in the assay on CDK2; 0% with CDK3; 24% with CDK4-cyclinD1. The “%Inh” value with CDK4-cyclinD3 amounted to 6%; in the assay with CDK4, 32%; with CDK5, 0%; with CDK7 it was 30%.
On to `COc1cccc(CNC(=O)NC2CCN(c3ccnc(Nc4cc(OC)c(OC)c(OC)c4)n3)C2)c1` (stereo not shown) [GSK1379765], for which the “%Inh” value is recorded as 25% in the assay with CDC2L2; 0% with CDC2L5; 22% in the assay on CDK11; 0% with CDK2; 8% in the assay on CDK3; 4% in the assay on CDK4-cyclinD1. The “%Inh” value is listed as 0% in the assay with CDK4-cyclinD3, 14% with CDK4, 0% with CDK5 and 0% with CDK7.
Turning to `CS(=O)(=O)Nc1ccc(-c2ccnc3[nH]ccc23)cc1` [GSK993273], the “%Inh” value worked out at 0% in the assay with CDC2L2; 0% with CDC2L5; 45% in the assay on CDK11; 0% with CDK2; 15% in the assay with CDK3; 0% in the assay with CDK4-cyclinD1. For the same compound, the “%Inh” value in the assay with CDK4-cyclinD3 worked out at 0%; with CDK4, 0%; in the assay with CDK5, 0%; in the assay with CDK7, 37%.
Consider `Cn1cc(-c2cccc3c(N)c(C(N)=O)nnc23)cn1`, for which the “%Inh” value with CDC2L2 is 7%; in the assay on CDC2L5 it was 10%; with CDK11 it was 19%; with CDK2 it was 17%; in the assay with CDK3, 30%; in the assay on CDK4-cyclinD1, 8%. In addition, the “%Inh” value is 7% in the assay on CDK4-cyclinD3, 0% with CDK4, 3% with CDK5 and 26% in the assay on CDK7.
For `O=C1NCCc2[nH]c(-c3ccncc3)cc21`, the “%Inh” value with CDC2L2 was 0%; in the assay with CDC2L5, 38%; in the assay with CDK11, 22%; in the assay with CDK2 it was 1%; in the assay on CDK3, 13%; with CDK4-cyclinD1 it was 21%. In addition, the “%Inh” value with CDK4-cyclinD3 turned out to be 36%; in the assay with CDK4, 27%; in the assay on CDK5, 29%; with CDK7 it was 71%.
As for `NC(=O)Nc1sc(-c2ccc(F)cc2)cc1C(N)=O` [GW789449], the “%Inh” value in the assay with CDC2L2 came out at 0%; in the assay on CDC2L5 it was 14%; in the assay on CDK11, 0%; in the assay with CDK2, 0%; in the assay with CDK3 it was 17%; in the assay on CDK4-cyclinD1, 30%. In addition, the “%Inh” value with CDK4-cyclinD3 was determined as 0%; with CDK4, 0%; in the assay with CDK5, 0%; in the assay with CDK7, 19%.
`CC(C)c1nc(-c2cccc(NS(=O)(=O)c3ccccc3)c2)c(-c2ccnc(Nc3ccc4c(c3)CN(C)CC4)n2)s1` [GSK1649598]: the “%Inh” value with CDC2L2 is on record as 24%; with CDC2L5 it was 92.7%; with CDK11 it was 0%; with CDK2, 99.3%; with CDK3 it was 99.6%; with CDK4-cyclinD1 it was 65%. Also, the “%Inh” value in the assay with CDK4-cyclinD3 worked out at 44%; with CDK4 it was 93.7%; in the assay with CDK5 it was 87%; in the assay with CDK7, 78%.
As for `CCn1c(-c2nonc2N)nc2cncc(Br)c21` [SB-738004], the “%Inh” value was found to be 13% with CDC2L2; 18% with CDC2L5; 14% in the assay with CDK11; 1% in the assay on CDK2; 3% with CDK3; 43% in the assay on CDK4-cyclinD1. In addition, the “%Inh” value with CDK4-cyclinD3 is on record as 0%; in the assay on CDK4 it was 36%; in the assay with CDK5 it was 0%; in the assay with CDK7 it was 48%.
Take `Cc1ccc(CC(=O)N2CCc3cc(-c4cn(C)c5ncnc(N)c45)ccc32)cc1` [GSK2634758]: the “%Inh” value is 21% in the assay on CDC2L2; 0% in the assay on CDC2L5; 72% in the assay on CDK11; 5% in the assay on CDK2; 0% with CDK3; 0% in the assay with CDK4-cyclinD1. Besides, the “%Inh” value in the assay on CDK4-cyclinD3 came to 0%; in the assay with CDK4, 26%; with CDK5 it was 10%; in the assay on CDK7, 1%.
On to `Cn1ccc2ncnc(Oc3ccc(NC(=O)Nc4cnn(C(C)(C)C)c4)c(Cl)c3)c21`, for which the “%Inh” value with CDC2L2 is recorded as 0%; in the assay with CDC2L5, 45%; in the assay on CDK11, 99.6%; in the assay on CDK2, 0%; in the assay with CDK3, 0%; with CDK4-cyclinD1, 0%. Besides, the “%Inh” value in the assay with CDK4-cyclinD3 worked out at 0%; with CDK4, 0%; in the assay with CDK5 it was 2%; with CDK7 it was 27%.
Take `CC(C(=O)NC1CCN(c2ccnc(Nc3ccc(F)cc3)n2)C1)c1ccc(Cl)cc1` (stereo not shown) [GSK1379713]: the “%Inh” value turned out to be 0% in the assay on CDC2L2; 0% in the assay with CDC2L5; 6% in the assay on CDK11; 0% with CDK2; 23% in the assay on CDK3; 0% in the assay on CDK4-cyclinD1. Further, the “%Inh” value in the assay with CDK4-cyclinD3, in the assay on CDK4, with CDK5 and with CDK7 was 0% in each case.
As to `c1ccc(Oc2ccc(Nc3ccnc4ccc(-c5ccccn5)cc34)cc2)cc1` [GW407034], the “%Inh” value in the assay on CDC2L2 is 0%; in the assay on CDC2L5, 0%; in the assay on CDK11, 12%; in the assay with CDK2, 0%; in the assay with CDK3, 15%; with CDK4-cyclinD1, 0%. Also, the “%Inh” value with CDK4-cyclinD3 was determined as 12%; with CDK4 it was 0%; in the assay on CDK5 it was 93.1%; in the assay on CDK7, 0%.
On to `O=c1[nH]cc(-c2ccc(O)cc2)c2sc(-c3ccncc3)cc12` [GSK1033723], for which the “%Inh” value is recorded as 12% with CDC2L2; 0% in the assay with CDC2L5; 0% in the assay on CDK11; 0% in the assay with CDK2; 1% in the assay with CDK3; 0% in the assay on CDK4-cyclinD1. The “%Inh” value is on record as 0% with CDK4-cyclinD3, 31% with CDK4, 0% in the assay on CDK5 and 0% in the assay on CDK7.
Consider `CN(c1ccc2c(c1)nc(NCc1ccc(F)cc1)n2C)c1ccnc(Nc2ccc(CS(C)(=O)=O)cc2)n1.Cl` [GW813244], for which the “%Inh” value is on record as 92.6% in the assay on CDC2L2; 0% in the assay with CDC2L5; 26% with CDK11; 5% in the assay with CDK2; 6% with CDK3; 0% in the assay with CDK4-cyclinD1. Also, the “%Inh” value is recorded as 10% with CDK4-cyclinD3, 22% in the assay with CDK4, 0% with CDK5 and 31% in the assay with CDK7.

Source of the values: publication PMC5540273 (PLoS ONE, 2017).
